Only some compounds are listed: those with a hit (about 17% of all), similar ones and a draw of the others.
HT1080NT lethal – kills 2HG-producing HT-1080-NT fibrosarcoma cells. HT-1080-NT fibrosarcoma viability, CellTiter-Glo ATP luminescence, 48 h. Potency, µM (doses to about 46.1 µM), for inactives: top-dose activity, negative = less viability, actives largely listed as cytotoxic. 360,000 tested, 1.6% active;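 note: NT is the 2HG producing partner of a matched IDH1 knockdown line; 0% = DMSO-treated cells and -100% = media-only wells without cells; nearly all actives have a fitted effect of over 55% in size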
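Toxicity toward the 2HG-producing NT line was scored as %Activity, normalised to DMSO and no-cell wells, from CellTiter-Glo luminescence after 48 hours' treatment.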
HT1080 IDH1KD tx – kills HT-1080 cells with IDH1 knockdown; HT-1080 IDH1 knockdown viability, ATP luminescence, 48 h; Potency, µM (titrated, usually from 46.1 µM), for the others: at the highest dose activity, negative = toxicity, usual class: cytotoxic; 360,000 tested, 2% active;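 note: 0% = DMSO wells and -100% = cell-free medium wells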
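Knockdown cells (IDH1KD HT-1080) received compounds 2 h after plating at 750 cells/well and were kept 48 h at 37 °C in 5% FBS RPMI. A CellTiter-Glo luminescence read gave % activity for curve fitting.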
DT40 TDP1 CPT – growth inhibition of DT40 Tdp1-/-;hTDP1 cells with camptothecin (screen for TDP1 inhibitors); chicken DT40 Tdp1-/-;hTDP1 cells + 20 nM CPT, ATP luminescence, 48 h; Potency, µM (top dose mostly 46.2 µM), without a hit: at the top dose activity change, negative = growth inhibition, actives largely listed as inhibitors; 420,000 tested, 12% active; note: % is set by controls: 0 for no effect and ±100 for the full control effect; nearly all actives have a fitted effect of over 55% in size
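Chicken DT40 Tdp1-/- cells stably complemented with human TDP1 were seeded at 400 cells/well in medium containing 20 nM camptothecin, exposed to pin-transferred compounds, and grown at 37 °C for at least 48 hr. Viability was read as ATP luminescence.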
HepG2 viability – HepG2 cytotoxicity, counter-screen for TGF-b inhibitors; HepG2 CAGA-GFP viability, ATP luminescence, 18 h; Potency, µM (doses to about 46.1 µM), for the others: at the highest dose activity change, negative = cytotoxicity, usual class: cytotoxic; 410,000 tested, 0.76% active
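HepG2 CAGA-GFP cells (1000/well, DMEM with 1% FBS) received compound, then TGF-beta at 500 pg/mL final, and were incubated 18 hours at 37 degrees C. Viability was read by CellTiter-Glo luminescence. Media-only wells were set as complete cell-killing and DMSO as no toxicity.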
TGFb SMAD3 inh – inhibitors of TGF-b signaling; HepG2 CAGA-GFP TGF-b/SMAD3 reporter, GFP fluorescence, 18 h; TGF-beta stimulated, 500 pg/mL final; Potency, µM (highest dose often 46.1 µM), for the others: at the top dose activity, negative = inhibition, actives largely listed as inhibitors; 410,000 tested, 1.2% active; note: % is set by controls: 0 for no effect and ±100 for the full control effect; nearly all actives have a fitted effect of over 65% in size
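Inhibition of TGF-beta-driven CAGA-GFP reporter expression in HEPG2 cells is measured by cellular GFP fluorescence after 18 h stimulation with 500 pg/mL recombinant TGF-beta in 1% FBS medium at 37 degrees C.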
DT40 TDP1 no CPT – qHTS for Inhibitors of human tyrosyl-DNA phosphodiesterase 1 (TDP1): qHTS in cells in absence of CPT; Potency, µM (series often up to 46.2 µM), inactives show at the highest dose activity change, negative = growth inhibition, actives largely listed as inhibitors; 420,000 tested, 15% active; DT40 Tdp1-/- hTDP1 cells, no CPT, ATP luminescence, 48 h; note: % is set by controls: 0 for no effect and ±100 for the full control effect; nearly all actives have a fitted effect of over 55% in size
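Luminescent ATP content (CellTiter-Glo) served as the growth readout. Knockout chicken DT40 cells expressing human TDP1 were exposed to compounds without camptothecin for a minimum 48 hr at 37 °C.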
Active calls of the source: *; ? = inconclusive; . = no result shown; [ ] = another dose, or the depositor's remark. Calls come from the whole dose curve; as a rule, active = well fitted curve in the direction sought with a large enough effect; inconclusive = small, poorly fitted or top-dose-only effect, or another doubt; inactive = no such curve, though single readings can be large; an effect the other way counts as inactive or inconclusive. Potency is the fitted concentration of half-maximal effect.

SMILES	HT1080NT lethal	HT1080 IDH1KD tx	DT40 TDP1 CPT	HepG2 viability	TGFb SMAD3 inh	DT40 TDP1 no CPT
Nc1ncccc1OCc1cccc(C(F)(F)F)c1	-5.7%	-7.2%	-18.2%	-6.1%	-20.6%	6.51µM*
O=C(CC12CC3CC(CC(C3)C1)C2)N/N=C/c1ccc([N+](=O)[O-])o1	?	?	9.2µM*	-43.2%	?	23.1µM*
O=C(NNC(=S)Nc1cccc(C(F)(F)F)c1)c1ccncc1	-0.7%	-3.0%	3.5%	-4.2%	12.8%	-3.9%
CC(=O)N1c2ccc(S(=O)(=O)N3CCCC3C(=O)Nc3cccc(F)c3)cc2CC1C (stereo not drawn)	0.3%	-1.2%	16.4µM*	-5.0%	-19.3%	?
CC1(C(=O)NS(=O)(=O)C2CC2)CCCN(C(=O)c2cccnc2Oc2ccccc2)C1 (stereo not drawn)	?	11.3%	?	13.9%	29.0%	1.03µM*
COc1cc(OC)c2nc(-c3cc4c(c(OC)c3)OCCN(C(=O)CC3NC(=O)c5ccccc53)C4)cc(C)c2c1 (stereo not drawn)	.	.	?	.	.	23.1µM*
Cc1ccc(CNc2ncnc3ccc(-c4ccc(CO)o4)cc23)o1	.	.	.	-5.8%	-27.6%	.
COc1ccc(NCC(=O)Nc2ccc(Cl)cc2C)c(OC)c1	?	15.8µM*	?	-63.9%	?	29.1µM*
COc1cccc(N2CCN(CC(=O)Nc3ccccc3C(=O)NCc3ccccc3)CC2)c1	2.9%[9.24 µM]	-3.9%	?	-15.7%	-9.7%	16.4µM*
CC1(C)Cc2c(c(N3CCCC3)nc3sc4c(N5CCN(CCO)CC5)ncnc4c23)CO1	?	-5.3%	16.4µM*	-31.4%	-12.2%	11.2µM*
CC(C)Oc1ccc(C(CCNCc2ccc(O)cc2)c2ccccc2)cc1 (stereo not drawn)	?	?	5.8µM*	-91.9%	14.1µM*	4.11µM*
O=C1COc2ccc(C(=O)COC(=O)c3ncc(Cl)c(Cl)c3Cl)cc2N1	8.9%	2.1%	?	4.6%	11.8%	-19.2%
O=C(Nc1oc2ccccc2c(=O)c1-c1ccc(Cl)cc1)c1ccco1	-3.5%	-2.7%	-20.3%	-27.0%	-10.8%	12.0%
O=C(COC(=O)c1ccc(O)cc1O)NC(=O)Cc1ccccc1	1.4%	14.3%	?	-3.3%	-4.8%	-14.1%
O=C(N/N=C/c1ccc(-c2cccc(C(F)(F)F)c2)o1)c1ccccc1Br	-19.3%	?	-29.2%	-15.1%	20µM*	?
O=C(NC1CCN(C(=S)NCCc2ccccc2)CC1)C1CC1	4.0%	10.7%	-0.6%	2.4%	25.3%	-2.4%
C=CCn1c(O)c(N=NC(=S)Nc2ccc(OC)c(Cl)c2)c2ccccc21	-24.8%	?	4.61µM*	-25.9%	0.0%	2.59µM*
CO[C@H]1[C@H](NC(=O)c2ccncc2)c2ccccc2C12CCN(C(=O)c1ccoc1)CC2	.	.	17.3%[9.04 µM]	.	.	3.5%
c1cc(Nc2ncnc3sccc23)cc(-c2nnc3n2CCCCC3)c1	-0.8%	-10.4%	20.6µM*	-14.9%	-4.1%	?
O=C(NC1CCCC1)c1cc2nc(-c3ccccc3)cc(-c3ccccc3)n2n1	0.0%	7.2%	?	38.8%	8.4%	?
CC(=O)c1cccc(CN2CCC(C(=O)Nc3ccc(-c4cccc(C)c4)cc3)CC2)c1	?	20.6µM*	10.3µM*	-107.5%	?	6.51µM*
CCOc1cc(Br)c(C=O)cc1OCC	25.9µM*	32.6µM*	5.17µM*	2.7%	-20.7%	6.51µM*
CC(=O)Oc1ccc2oc(=O)c3c(c2c1)CCCN3C(=O)CN1CCOCC1	-1.8%	4.4%	-13.1%	5.5%	8.2%	-1.5%
CN(Cc1ccccc1)C(=O)CN1C(=O)CSc2ccc(S(=O)(=O)N3CCOCC3)cc21	.	.	?	-1.2%	0.0%	?
CCNC(=O)CC1C(=O)N(c2ccc(F)cc2)C(=S)N1CCc1ccncc1 (stereo not drawn)	6.1%	5.3%	-9.1%	1.6%	-3.8%	3.4%
SMILES	HT1080NT lethal	HT1080 IDH1KD tx	DT40 TDP1 CPT	HepG2 viability	TGFb SMAD3 inh	DT40 TDP1 no CPT
Cc1ccc(CNC(=O)CSc2nc3ccsc3c(=O)n2-c2ccc(C(=O)O)cc2)cc1	.	.	18.1%	-0.5%	0.0%	3.9%
COc1cccc(Cn2cnc3c(cnn3C(C)(C)C)c2=O)c1	.	.	.	-25.2%	-7.6%	.
COCCCn1c(=O)c2sccc2n(Cc2ccccc2C)c1=O	1.0%	-13.0%	?	-39.4%	-9.0%	?
C(=C\c1ccccc1)/C=N/Nc1nc(N2CCCCC2)nc(N2CCCCC2)n1	10.7%	14.1%	11.6µM*	0.9%	?	11.6µM*
Cc1ccc(C)c(SCC(=O)NCC(c2ccco2)N2CCCCC2)c1 (stereo not drawn)	-5.2%	-3.3%	?	-4.1%	0.0%	20.6µM*
COc1cc(/C=C2/C(=N)N3C=CSC3=NC2=O)ccc1OCCCOc1cc(C)ccc1C	-7.2%	-11.0%	?	-43.4%	-13.8%	?
O=C(C[C@H]1C(=O)N(c2ccc(Br)cc2)C[C@@H]1Cc1ccccc1)Nc1ccccc1	-0.1%	-1.8%	?	-15.0%	-0.4%	?
CCc1cccc2c(SC(C)C(=O)NCC3CCCO3)nc(-c3ccccc3)nc12 (stereo not drawn)	0.0%	2.6%	?	-16.5%	-5.7%	?
NS(=O)(=O)c1cccc(NC(=O)COC(=O)/C(=C/c2cccs2)c2cccs2)c1	-0.8%	2.3%	?	-10.3%	0.0%	23.1µM*
CC1SC(=S)N(c2ccc(N(C)C)cc2)C1=O (stereo not drawn)	-0.6%	?	?	-74.6%	15.8µM*	-20.2%
